Data on 27 compounds can be found in PubChem BioAssay (Tox21).

Several values for one entry are separate records, joined by “and”; a condition that tells them apart may be missing. Equal values may be shown once. Results filed as inconclusive are left out. The source holds several records for some structures; these can differ, active in one and inactive in another. Activity calls are given as the source filed them. Unless noted, the call rests on the fitted dose curve; in most records, active means well fitted curve in the direction sought with a large enough effect in the repeat runs; inconclusive means weak or mixed curves; inactive means no such curve, though single readings can be large; an effect the other way counts as inactive or inconclusive.

Assay [1] is described as follows: qHTS assay to identify small molecule agonists of the peroxisome proliferator-activated receptor delta (PPARd) signaling pathway - cell viability counter screen (AID 743211). Further: nearly all actives have a fitted effect of over 55% in size. Further: potency means the concentration at half of the fitted maximal effect. In short, it runs like this:
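qHTS cell viability: PPARd-bla HEK293H; 17 h cpd, 37C; CellTiter-Glo, luminescence at 30 min RT.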
(In general: Quantitative high-throughput screening tests each substance at several concentrations.)

The target of assay [2] is Peroxisome proliferator-activated receptor delta (Homo sapiens) (UniProt Q03181). In words: qHTS assay to identify small molecule agonists of the peroxisome proliferator-activated receptor delta (PPARd) signaling pathway (AID 743212; calls by dose curve). In short, it runs like this:
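Read-out: beta-lactamase FRET fluorescence after 2 h room-temperature incubation with LiveBLAzer B/G substrate. Cells were HEK293H carrying a UAS-bla reporter for PPARd, treated at 37 C with DMSO-dissolved compounds.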

Assay [3] can be described thus: qHTS assay to identify small molecule antagonists of the peroxisome proliferator-activated receptor delta (PPARd) signaling pathway - cell viability counter screen (AID 743213). Further: nearly all actives have a fitted effect of over 50% in size. Further: potency means the concentration at half of the fitted maximal effect. In short, it runs like this:
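Agonist-stimulated (L165041, 300 nM final) HEK293H PPARd UAS-bla cells are exposed to compounds for 17 h at 37 C, and ATP-based luminescence (CellTiter-Glo) from the same wells reports cytotoxicity.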

Assay [4] is described as follows: qHTS assay to identify small molecule agonists of the farnesoid-X-receptor (FXR) signaling pathway - cell viability counter screen (AID 743218). Further: nearly all actives have a fitted effect of over 45% in size. Further: potency means the concentration at half of the fitted maximal effect. In short, it runs like this:
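Viability counter screen in the same wells: CellTiter-Glo luminescence, 30 min room-temperature incubation, measured after the beta-lactamase read. Cells were GeneBLAzer FXR-UAS-bla HEK 293T, compound-treated 16 h at 37C.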

In assay [5] the target is Bile acid receptor (Homo sapiens) (UniProt Q96RI1). In words: qHTS assay to identify small molecule agonists of the farnesoid-X-receptor (FXR) signaling pathway (AID 743220; active means well fitted activation curve with a large enough effect in the signal ratio in the repeat runs, not every such curve was filed as active; the % refers to the signal ratio). In short, it runs like this:
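FXR-UAS-bla HEK 293T cells carrying a UAS-driven beta-lactamase reporter were plated for 5 h at 37C/5% CO2, then exposed to DMSO-dissolved Tox21 10K compounds for 16 h at 37C. A LiveBLAzer B/G FRET substrate was loaded for 2 h at room temperature before fluorescence reading.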

Assay [6] is described as follows: qHTS assay to identify small molecule antagonists of the farnesoid-X-receptor (FXR) signaling pathway - cell viability counter screen (AID 743221; active means well fitted cell-killing curve with a large enough effect in the repeat runs, not every such curve was filed as active; further: nearly all actives have a fitted effect of over 50% in size; further: potency means the concentration at half of the fitted maximal effect). The gist of the method: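 After a 5 h settling period, FXR-bla HEK 293T cells receive compound and chenodeoxycholic acid (50 uM final) and incubate 16 h at 37 C; CellTiter-Glo luminescence, read after 30 min at room temperature, reports cell viability.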

Assay [7] deals with Peroxisome proliferator-activated receptor delta (Homo sapiens) (UniProt Q03181). The assay can be described thus: qHTS assay to identify small molecule antagonists of the peroxisome proliferator-activated receptor delta (PPARd) signaling pathway (AID 743215; active means well fitted inhibition curve with a large enough effect in the signal ratio in the repeat runs, not every such curve was filed as active; the % refers to the signal ratio; further: series mostly up to about 62 µM). The gist of the method:
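Agonist L165041 (300 nM final) added with compound to PPARd-bla HEK293H UAS-bla reporter cells; 17 h incubation at 37 C. Read-out: LiveBLAzer FRET substrate, 2 h at room temperature, fluorescence intensity.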

For assay [8], the target named is Bile acid receptor (Homo sapiens) (UniProt Q96RI1). The assay can be described thus: qHTS assay to identify small molecule antagonists of the farnesoid-X-receptor (FXR) signaling pathway (AID 743217; active means well fitted inhibition curve with a large enough effect in the signal ratio in the repeat runs, not every such curve was filed as active; the % refers to the signal ratio; further: potency means the concentration at half of the fitted maximal effect). The gist of the method: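 Antagonist mode: chenodeoxycholic acid at 50 uM final stimulates a UAS-driven beta-lactamase reporter in HEK 293T FXR-bla cells during 16 h, 37C compound exposure. Read-out is FRET substrate fluorescence after 2 h at room temperature.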

The target of assay [9] is Vitamin D3 receptor (Homo sapiens) (UniProt P11473). The assay can be described thus: qHTS assay to identify small molecule agonists of the vitamin D receptor (VDR) signaling pathway (AID 743222; calls by dose curve). The gist of the method:
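Agonist mode, beta-lactamase reporter: fluorescence from LiveBLAzer B/G FRET substrate (2 h, room temperature) read after 16 h compound treatment at 37 C of VDR-bla cells, which were pre-incubated 4 h after seeding.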

Assay [10] shares this target. In words: qHTS assay to identify small molecule antagonists of the vitamin D receptor (VDR) signaling pathway (AID 743223; active means well fitted inhibition curve with a large enough effect in the signal ratio in the repeat runs, not every such curve was filed as active; the % refers to the signal ratio). The gist of the method: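 Reporter line VDR-bla; stimulus 1alpha,25-(OH)2 vitamin D3, 3 nM final; compound co-addition, 16 h 37C/5% CO2; LiveBLAzer B/G substrate 2 h RT; fluorescence intensity.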

Chain of Bile acid receptor (Homo sapiens) (Q96RI1 whole entry, looked up): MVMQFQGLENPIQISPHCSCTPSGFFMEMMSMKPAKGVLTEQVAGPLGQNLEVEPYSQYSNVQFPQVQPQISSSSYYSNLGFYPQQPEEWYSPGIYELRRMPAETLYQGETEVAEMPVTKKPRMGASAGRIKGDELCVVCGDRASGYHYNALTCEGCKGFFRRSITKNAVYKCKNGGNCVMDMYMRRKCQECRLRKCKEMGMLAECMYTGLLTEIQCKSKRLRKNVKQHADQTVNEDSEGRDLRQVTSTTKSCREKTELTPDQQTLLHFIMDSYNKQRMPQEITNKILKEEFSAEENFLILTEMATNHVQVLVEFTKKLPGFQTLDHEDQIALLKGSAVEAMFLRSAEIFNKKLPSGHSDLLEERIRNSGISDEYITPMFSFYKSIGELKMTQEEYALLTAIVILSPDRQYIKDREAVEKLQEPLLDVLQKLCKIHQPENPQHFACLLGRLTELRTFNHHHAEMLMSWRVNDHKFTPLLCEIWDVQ
Chain of Peroxisome proliferator-activated receptor delta (Homo sapiens) (Q03181 whole entry, looked up): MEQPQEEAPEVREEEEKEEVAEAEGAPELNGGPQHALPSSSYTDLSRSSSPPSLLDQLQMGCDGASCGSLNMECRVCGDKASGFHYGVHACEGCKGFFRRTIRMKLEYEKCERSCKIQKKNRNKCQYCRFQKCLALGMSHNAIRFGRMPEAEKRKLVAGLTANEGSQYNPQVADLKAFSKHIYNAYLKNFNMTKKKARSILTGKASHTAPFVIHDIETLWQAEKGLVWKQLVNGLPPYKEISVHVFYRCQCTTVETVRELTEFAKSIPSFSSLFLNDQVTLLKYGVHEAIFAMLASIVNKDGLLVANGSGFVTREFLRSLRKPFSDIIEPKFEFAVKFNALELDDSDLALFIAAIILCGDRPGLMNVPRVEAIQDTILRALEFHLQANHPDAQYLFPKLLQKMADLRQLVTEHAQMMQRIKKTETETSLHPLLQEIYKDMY
Chain of Vitamin D3 receptor (Homo sapiens) (P11473 whole entry, looked up): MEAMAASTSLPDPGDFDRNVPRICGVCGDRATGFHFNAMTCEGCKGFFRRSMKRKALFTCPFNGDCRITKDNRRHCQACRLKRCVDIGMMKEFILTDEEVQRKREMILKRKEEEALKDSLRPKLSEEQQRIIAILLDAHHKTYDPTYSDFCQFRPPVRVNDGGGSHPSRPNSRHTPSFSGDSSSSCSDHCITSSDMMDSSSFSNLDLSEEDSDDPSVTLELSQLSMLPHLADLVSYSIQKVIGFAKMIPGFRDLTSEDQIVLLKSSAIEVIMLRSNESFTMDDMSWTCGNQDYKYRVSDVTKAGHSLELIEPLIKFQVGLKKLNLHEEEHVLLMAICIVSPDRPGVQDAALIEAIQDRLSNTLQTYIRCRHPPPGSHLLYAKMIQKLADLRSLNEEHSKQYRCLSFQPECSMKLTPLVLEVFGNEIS

Regarding `Cc1cc(C(C)(C)c2cc(C)c(O)c(C)c2)cc(C)c1O`, the results for the Potency in assay [1], in assay [3] and in assay [4] were 47.4 µM (active), 42.2 µM (active) and 47.4 µM (active), respectively. In [2], the Potency entry was “inactive”. Besides, the result in assay [5] was inactive.

Take `ClC1=C(Cl)[C@]2(Cl)[C@H]3[C@H]([C@H]4C=C[C@H]3C4)[C@@]1(Cl)C2(Cl)Cl`: the Potency entry in assay [1], in assay [2], in assay [3], in assay [4] and in assay [6] was “inactive” in each case.

On to `CC(C)CCCCCOC(=O)c1ccccc1C(=O)OCCCCCC(C)C`, for which the Potency result in [1], in assay [2], in assay [3], in assay [7], in [8] and in assay [4] was “inactive” throughout. For the same compound, the Potency result in assay [6] and in assay [9] was “inactive” each time. For the same compound, in assay [5], the outcome was inactive.

For `NNC(=O)c1ccccc1`, the Potency result in [1], in assay [2], in assay [3], in assay [7], in [4] and in assay [6] was “inactive” in each case.

Consider `Clc1ccc(C(c2ccccc2Cl)C(Cl)(Cl)Cl)cc1` (stereo not given), for which the Potency in assay [1] is 49.3 µM (active) and 28.7 µM (active); in [4], 62.1 µM (active). The Potency result in assay [2], in assay [3], in [7], in assay [6], in assay [9] and in assay [10] was “inactive” in each case.

As for `N#CCCSCCC#N`, the Potency entry in [1], in [2], in [3], in assay [4] and in [6] was “inactive” each time.

For `Oc1ccc(C(c2ccc(O)cc2)(C(F)(F)F)C(F)(F)F)cc1`, in assay [1], the Potency entry is “inactive and 54.9 µM (active)”. The Potency result in assay [2], in assay [3], in [7], in assay [4], in [6] and in [9] was “inactive” each time.

As to `COc1cccc2c1C(=O)c1c(O)c3c(c(O)c1C2=O)C[C@@](O)(C(=O)CO)CC3OC1CC(N2CCOC(OC)C2)C(O)C(C)O1` (stereo not given in full), the Potency result in assay [1], in [2], in assay [3], in assay [4] and in [6] was “inactive” throughout.

In the case of `COP(=S)(OC)Oc1cc(Cl)c(Br)cc1Cl`, the Potency result in [1], in assay [2], in [3], in [4] and in [9] was “inactive” throughout. Moreover, the compound was called inactive in [5].

Regarding `CC1(C)C(/C=C(\Cl)C(F)(F)F)C1C(=O)OC(C#N)c1cccc(Oc2ccccc2)c1` (stereo not given), the Potency result in assay [1], in [2], in assay [3], in assay [4], in assay [6] and in [9] was “inactive” throughout. Also, the Potency result in assay [10] is “inactive”. In assay [8], the Potency is 17.7 µM (active). The compound was classed as inactive in assay [5].

For the compound `BrC(Br)Br`, the Potency entry in [1], in [2], in assay [3], in assay [8], in assay [4] and in assay [6] was “inactive” each time. The Potency result in assay [9] is “inactive”. Further, the compound was classed as inactive in assay [5].

Regarding `O=C1c2ccccc2C(=O)C1C(=O)C(c1ccccc1)c1ccc(Cl)cc1` (stereo not given), the Potency in [1] was 24.5 µM (active); in assay [4], 38.9 µM (active). Moreover, the Potency result in assay [2], in [3], in assay [6] and in [9] was “inactive” throughout.

As for `CN(C)[C@@H]1C(=O)C(C(N)=O)=C(O)[C@@]2(O)C(=O)C3=C(O)c4c(O)ccc(Cl)c4[C@@](C)(O)[C@H]3C[C@@H]12`, the Potency entry in assay [1], in [3], in assay [4] and in assay [6] was “inactive” throughout. Besides, the call in assay [5] was inactive.

For `CC(C)CC(C)N` (stereo not given), the Potency entry in assay [1], in assay [2], in assay [7], in assay [4] and in assay [6] was “inactive” in each case.

As for `O=C(CBr)c1ccc(O)cc1`, the Potency result in assay [1], in assay [3], in assay [8], in assay [4], in [6] and in assay [9] was “inactive” in each case.

Turning to `O=C(Nc1ccc2[nH]ccc2c1)c1cc2cc(F)ccc2n1Cc1cccc(F)c1`, the Potency in [1] is 24.5 µM (active); in assay [3], 43.6 µM (active); in [8] it was 54.9 µM (active); in [4], 49 µM (active). Besides, the compound was called inactive in [5]. For the same compound, in assay [9], the Potency result was “inactive”.

With `CC(C)[C@H](C(=O)O[C@H](C#N)c1cccc(Oc2ccccc2)c1)c1ccc(Cl)cc1`, the Potency result in assay [1], in assay [2], in assay [3] and in [6] was “inactive” throughout.

With `CN(C)CCc1c[nH]c2cccc(O)c12`, the Potency result in [1], in assay [2], in assay [3], in assay [4] and in assay [9] was “inactive” each time.

In the case of `Clc1ccc(-c2ccc(Cl)c(Cl)c2Cl)c(Cl)c1Cl`, the results for the Potency in assay [1] and in assay [4] were 20.8 µM (active) and 46.6 µM (active), respectively. Moreover, the Potency result in [3], in assay [6], in assay [9] and in assay [10] was “inactive” in each case. In addition, the outcome in assay [5] was inactive.

Consider `O=c1[nH]c2ccccc2n1C1CCN(CCCC(c2ccc(F)cc2)c2ccc(F)cc2)CC1`, for which the Potency in assay [1] is 24.5 µM (active) and 29.8 µM (active); in assay [3] it was 21.9 µM (active) and 29.8 µM (active); in assay [4] it was 21.9 µM (active). In addition, the result in assay [5] was inactive.

For the compound `COc1ccc(OC)c(CC(C)N)c1` (stereo not given), the Potency entry in assay [1], in assay [2], in assay [3], in [4], in assay [6] and in assay [9] was “inactive” in each case.

As for `O=C(O)C1C2CCC(O2)C1C(=O)O` (stereo not given), the Potency entry in [1], in assay [2], in assay [3], in assay [4], in assay [6] and in assay [9] was “inactive” throughout.

As for `ClC(Cl)=C(Cl)Cl`, the Potency result in [1], in assay [3], in [8], in [6], in assay [9] and in [10] was “inactive” throughout. The compound was called inactive in [5].

Turning to `Nc1ccccc1C(=O)Oc1ccc2ccccc2c1`, the Potency entry in [1], in [3], in assay [8], in [4] and in assay [6] was “inactive” throughout. Further, the result in [5] was inactive.

With `CCCCCCCCCCCCBr`, the Potency result in assay [1], in assay [2], in assay [3] and in [9] was “inactive” each time. Moreover, the Potency was 13.8 µM (active) in assay [4] and 43.6 µM (active) in assay [6].

For the compound `N#CCCC(Br)(C#N)CBr` (stereo not given), the Potency entry in [1], in [2] and in [6] was “inactive” each time. In addition, the compound was called inactive in [5].

With `O=[N+]([O-])c1ccc2ccc3cccc4ccc1c2c34`, the Potency entry in assay [1], in assay [3], in assay [7], in [8], in assay [4] and in assay [6] was “inactive” each time. Also, the Potency entry in [9] and in [10] was “inactive” throughout. For the same compound, the result in assay [5] was inactive.
